This note sets out measurements from PubChem BioAssay AID686979 (National Center for Advancing Translational Sciences (NCATS), 2013).

The structures appear in SMILES notation. Among all 420,000 compounds or so, about 50,000 (12%) were called active. Another 26% or so got no clear call; they are omitted. Calls follow the shape of the dose curve; as a rule, active = well fitted inhibition curve with a large enough effect; inconclusive = small, poorly fitted or top-dose-only effect; inactive = flat fitted curve, though single readings scatter. The full list was thinned out, with actives kept by preference.
% is scaled to controls: 0 for no effect and ±100 for the full control effect; potency is read from the fitted curve at half-maximal effect.

The experiment in a line: qHTS for Inhibitors of human tyrosyl-DNA phosphodiesterase 1 (TDP1): qHTS in cells in presence of CPT. Also: nearly all actives have a fitted effect of over 55% in size. Conditions: chicken DT40 Tdp1-/-;hTDP1 cells + 20 nM CPT, ATP luminescence, 48 h; series mostly up to 46.2 µM; activity change, negative = growth inhibition: at the top concentration. In a few lines:
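Chicken DT40 Tdp1-/- cells stably complemented with human TDP1 were seeded at 400 cells/well in medium containing 20 nM camptothecin, exposed to pin-transferred compounds, and grown at 37 °C for at least 48 hr. Viability was read as ATP luminescence.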
Consider `C=CCOc1cccc(CNCc2cccnc2)c1`, for which the “activity change, negative = growth inhibition” value was -0.189% (inactive).

With `O=C(NCCc1ccc2c(c1)OCCO2)c1cc2ccccc2o1`, the Potency was 16.4 µM (active).

With `Cc1cc(C(=O)O)ccc1[N+](=O)[O-]`, the “activity change, negative = growth inhibition” value was -11.6% (inactive).

Consider `O=C(COC(=O)c1ccccc1SCC(=O)N1CCCC1)Nc1ccccc1OC(F)F`, for which the “activity change, negative = growth inhibition” value is -0.557% (inactive).

As for `CCN(CC)C(=O)C1=C(C)N(Cc2ccc(F)cc2)C(=O)C(CC(=O)NCc2cccc3ccccc23)C1` (configuration not stated), the “activity change, negative = growth inhibition” value was -26% (inactive).

For `Cc1c(S(=O)(=O)N2CC(C)CC(C)C2)c(=O)n(C)c(=O)n1C` (configuration not stated), the “activity change, negative = growth inhibition” value is 21.5% (inactive).

In the case of `CCCc1nnc(SCC(=O)N2C(C)CCCC2C)n1CC` (configuration not stated), the “activity change, negative = growth inhibition” value is 4.32% (inactive).

Turning to `Cc1ccccc1NC(=O)Cc1nc(COC(=O)c2cccnc2Cl)cs1`, the “activity change, negative = growth inhibition” value was -26.9% (inactive).

Turning to `Cc1ccc(N2C(=O)CC(Sc3ncn[nH]3)C2=O)cc1` (configuration not stated), the Potency was 5.17 µM (active).

As for `Nc1nonc1-n1nnc(C(=O)N/N=C\c2ccncc2)c1CN1CCCCC1`, the “activity change, negative = growth inhibition” value was 2.3% (inactive).

`S=C(NCCC1=CCCCC1)Nc1ccccc1`: the Potency was 16.4 µM (active).

With `Cc1ccc(-c2cnc(C(O)c3cccc(C)c3C)[nH]2)cc1` (configuration not stated), the “activity change, negative = growth inhibition” value is -25.5% (inactive).

For the molecule `CCn1cc(C(=O)NCC(=O)NC(C)(C)CO)c(=O)c2cc3c(cc21)OCO3`, the “activity change, negative = growth inhibition” value was 14.7% (inactive).

For `CCN(C(=O)COC(=O)CCC(=O)c1cccs1)C1CCCCC1`, the “activity change, negative = growth inhibition” value was -12.4% (inactive).

With `O=S1(=O)CCN(Cc2ccccc2)CC1`, the “activity change, negative = growth inhibition” value was -3.67% (inactive).

In the case of `CC1=NNC(=O)C1CC(=O)N/N=C/c1ccncc1` (configuration not stated), the “activity change, negative = growth inhibition” value is 1.34% (inactive).

On to `Cc1cccc(NC(=O)CN2CCN(CC(=O)NCC3(N4CCCCC4)CCCCC3)CC2)c1C`, for which the “activity change, negative = growth inhibition” value was -16.1% (inactive).

Consider `Cn1cc(/C=C/c2nc3ccccc3c(=O)n2-c2cccc([N+](=O)[O-])c2)c2ccccc21`, for which the “activity change, negative = growth inhibition” value is -9.1% (inactive).

In the case of `COc1ccc(CNC(=O)CN(c2ccc(OC)c(Cl)c2)S(=O)(=O)c2ccc(C)cc2)cc1`, the Potency was 25.9 µM (active).

As to `Cc1nn(C(=O)c2c(F)cccc2F)c(C)c1S(=O)(=O)N1CCOCC1`, the “activity change, negative = growth inhibition” value was 7.22% (inactive).

For the molecule `Cc1ccc(C(=O)NCCN2CCOCC2)cc1C`, the “activity change, negative = growth inhibition” value was -17.7% (inactive).

Consider `CCOc1ccc(S(=O)(=O)N2CCC(C(=O)NCC(=O)Nc3cccc(Cl)c3C)CC2)cc1`, for which the “activity change, negative = growth inhibition” value was -15.3% (inactive).

As for `CCN(CC)c1ccc(C2C(C(N)=O)=C(C)Nc3nc(SCc4ccccc4)nn32)cc1` (configuration not stated), the “activity change, negative = growth inhibition” value was -2.6% (inactive).

With `Cc1ccsc1CN(C(=O)c1oc2ccc(Br)cc2c1C)C1CCS(=O)(=O)C1` (configuration not stated), the Potency was 9.2 µM (active).

For `COc1cccc(OC)c1C(=O)Nc1sc2c(c1C(N)=O)CCCC2`, the “activity change, negative = growth inhibition” value is 3.81% (inactive).

`CC1=C(C(=O)N2CCOCC2)CC(CC(=O)NCCCN(C)C)C(=O)N1Cc1ccc(C(C)(C)C)cc1` (configuration not stated): the “activity change, negative = growth inhibition” value was 5.4% (inactive).

For `CCOC(=O)Cc1csc(NC(=O)COc2ccc3c(C)cc(=O)oc3c2)n1`, the “activity change, negative = growth inhibition” value is -16.1% (inactive).
